Source: PubChem BioAssay (Tox21)
Where “and” joins values, the source holds several entries; their conditions need not be identical. Identical values can stand only once. Records with an inconclusive call do not appear. A call without a number means that no potency is given here. Where a structure was tested more than once in an assay, its records may differ in their call. Calls of active or inactive are those of the source. Unless noted, calls follow the shape of the dose curve; as a rule, active = well fitted curve in the direction sought with a large enough effect in the repeat runs; inconclusive = weak or mixed curves; inactive = no such curve, though single readings can be large; an effect the other way counts as inactive or inconclusive.

Experiments:
[1] = qHTS assay to identify small molecule agonists of the RXR signaling pathway - cell viability counter screen (AID 1159529); also: nearly all actives have a fitted effect of over 50% in size; also: potency is read from the fitted curve at half-maximal effect
How it was run: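 Steps: seed RXR-alpha-UAS-bla HEK 293T cells in assay medium containing 2% charcoal-stripped FBS; incubate 5 hr; add compounds in DMSO; incubate 16 hr at 37 C; after the bla read, add CellTiter-Glo and read luminescence at 30 min.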

[2] = qHTS assay to identify small molecule antagonists of the retinoid acid receptor (RAR) signaling pathway - cell viability counter screen (AID 1159551); also: nearly all actives have a fitted effect of over 35% in size; also: potency is read from the fitted curve at half-maximal effect
How it was run: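 C3RL4 RARE-luciferase line; cpds + retinol 1 uM final, 6 h, 37 C/5% CO2; CellTiter-Glo ATP luminescence, 30 min RT.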

[3] = qHTS assay to identify small molecule antagonists of the retinoic acid receptor (RAR) signaling pathway (AID 1159552; also: nearly all actives have a fitted effect of over 50% in size; also: potency is read from the fitted curve at half-maximal effect)
How it was run: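 Retinol at 1 uM final stimulated RARE-luciferase expression in C3RL4 cells exposed to test compounds for 6 hr at 37 C. Reduced luminescence, read 30 min after detection reagent, indicated pathway antagonism.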

[4] = qHTS assay to identify small molecule agonists of the retinoic acid receptor (RAR) signaling pathway (AID 1159553); conditions: C3RL4 RARE luciferase reporter, agonist, 6 h; activation: at 73.3 µM (top of the series) unless noted; also: potency is read from the fitted curve at half-maximal effect
How it was run: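 RARE-luc C3RL4 cells; overnight attachment 37 C/5% CO2; compound (DMSO) 6 hr; luciferase reagent, 30 min RT; luminescence read-out.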

[5] = qHTS assay to identify small molecule antagonists of the estrogen related receptor (ERR) signaling pathway from Tox21 library - cell viability counter screen (AID 1224834); also: nearly all actives have a fitted effect of over 30% in size; also: potency is read from the fitted curve at half-maximal effect
How it was run: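 Multiplexed viability counter screen in ERR cells: 17.5 h compound exposure at 37 C, CellTiter-Fluor added, 30 min at 37 C/5% CO2, fluorescence read.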

[6] = target: Luciferin 4-monooxygenase (Photinus pyralis) (UniProt P08659); experiment: qHTS assay to identify small molecule inhibitors of firefly luciferase (AID 1224835); also: nearly all actives have a fitted effect of over 25% in size; also: potency is read from the fitted curve at half-maximal effect
Luciferin 4-monooxygenase (Photinus pyralis), sequence (P08659 whole entry, looked up): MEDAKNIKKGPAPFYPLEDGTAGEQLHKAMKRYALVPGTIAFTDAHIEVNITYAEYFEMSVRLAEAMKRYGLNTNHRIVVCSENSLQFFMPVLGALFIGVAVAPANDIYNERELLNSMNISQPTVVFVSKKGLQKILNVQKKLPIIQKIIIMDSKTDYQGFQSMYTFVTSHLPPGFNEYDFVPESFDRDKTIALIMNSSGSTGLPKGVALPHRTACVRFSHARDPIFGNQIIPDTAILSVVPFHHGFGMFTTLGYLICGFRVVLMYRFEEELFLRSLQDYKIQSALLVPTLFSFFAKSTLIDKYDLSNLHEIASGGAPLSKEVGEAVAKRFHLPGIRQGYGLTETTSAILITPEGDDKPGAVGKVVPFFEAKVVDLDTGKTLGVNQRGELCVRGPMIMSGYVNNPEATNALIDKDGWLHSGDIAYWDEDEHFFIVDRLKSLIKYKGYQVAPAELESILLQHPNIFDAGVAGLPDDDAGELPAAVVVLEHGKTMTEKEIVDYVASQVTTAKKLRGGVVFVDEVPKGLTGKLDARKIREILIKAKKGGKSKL
How it was run: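 Inhibition of purified Photinus luciferase is measured by luminescence. Substrate levels (D-luciferin, ATP) sit at their KM values. Each compound is tested in a concentration series.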

[7] = qHTS assay to identify small molecule agonists of the constitutive androstane receptor (CAR) signaling pathway - cell viability counter screen (AID 1224836); also: nearly all actives have a fitted effect of over 45% in size
How it was run: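 Cells were seeded and incubated 4 hrs. Compounds were added across 15 concentrations together with PK11195 at 0.75 uM final. Plates were incubated 23 hrs at 37 C. CellTiter-Fluor was added and fluorescence measured.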

[8] = qHTS assay to identify small molecule antagonists of the constitutive androstane receptor (CAR) signaling pathway - cell viability counter screen (AID 1224837); also: nearly all actives have a fitted effect of over 45% in size
How it was run: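 Read-out: CellTiter-Fluor fluorescence after 23 hr at 37 C/5% CO2. Cells: HepG2 double-stable for hCAR and CYP2B6-2.2kb. Compounds tested at 15 concentrations in the presence of CITCO, final concentration 50 nM.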

[9] = target: Nuclear receptor subfamily 1 group I member 3 (Homo sapiens) (UniProt Q14994); experiment: qHTS assay to identify small molecule antagonists of the constitutive androstane receptor (CAR) signaling pathway (AID 1224838);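 also: HepG2 cells stably expressing hCAR with CYP2B6 luciferase reporter stimulated by CITCO; nearly all actives have a fitted effect of over 40% in size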
Nuclear receptor subfamily 1 group I member 3 (Homo sapiens), sequence (Q14994 whole entry, looked up): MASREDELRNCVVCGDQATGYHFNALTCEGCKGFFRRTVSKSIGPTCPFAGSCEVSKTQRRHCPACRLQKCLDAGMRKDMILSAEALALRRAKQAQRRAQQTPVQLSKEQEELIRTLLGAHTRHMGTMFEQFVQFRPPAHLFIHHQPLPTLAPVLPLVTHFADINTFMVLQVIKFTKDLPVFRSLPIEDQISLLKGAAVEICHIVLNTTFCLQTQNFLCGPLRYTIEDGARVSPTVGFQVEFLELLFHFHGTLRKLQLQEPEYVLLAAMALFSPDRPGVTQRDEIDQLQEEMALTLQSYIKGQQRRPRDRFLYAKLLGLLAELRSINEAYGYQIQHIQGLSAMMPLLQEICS
How it was run: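 Read-out: ONE-Glo luciferase luminescence after 30 min at room temperature. HepG2-CYP2B6-hCAR double-stable cells, compounds in 15-point titration plus 50 nM CITCO final, 24 h at 37 C/5% CO2.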

[10] = target: Nuclear receptor subfamily 1 group I member 3 (Homo sapiens) (UniProt Q14994); experiment: qHTS assay to identify small molecule agonists of the constitutive androstane receptor (CAR) signaling pathway (AID 1224839); also: nearly all actives have a fitted effect of over 15% in size; also: potency is read from the fitted curve at half-maximal effect;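 as to activation: HepG2 cells stably carrying human CAR and a CYP2B6 luciferase reporter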
How it was run: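 Cells were plated and incubated 4 hrs, then dosed with compounds at 15 concentrations. PK11195 was added to 0.75 uM final. After 24 hrs at 37 C, luciferase luminescence was measured.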

[11] = qHTS assay to identify small molecule antagonists of the estrogen related receptor signaling pathway with the pleiotropic PPARgamma coactivator (PGC) from Tox21 10K library - cell viability counter screen (AID 1224840; active = well fitted cell-killing curve with a large enough effect in the repeat runs, not every such curve was filed as active; also: nearly all actives have a fitted effect of over 40% in size)
How it was run: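 Fluorescence read-out of CellTiter-Fluor viability reagent, added after cells had been exposed to compound in DMSO for 17.5 h at 37 C; 30 min development at 37 C/5% CO2. Cells: PGC/ERR line, 2,000/well.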

[12] = qHTS assay to identify small molecule antagonists of the estrogen related receptor signaling pathway with the pleiotropic PPARgamma coactivator (PGC) from Tox21 10K library (AID 1224841; call rule not given here; also: actives are mostly falling curves and most rising ones were filed inactive; nearly all actives have a fitted effect of over 50% in size; also: potency is read from the fitted curve at half-maximal effect)
How it was run: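 Luminescence read-out (One-Glo luciferase reagent, 30 min at room temperature) from PGC/ERR cells exposed to DMSO-dissolved test compounds for 18 h at 37 C; cells, 2,000 per well, had been preincubated 6 h before compound transfer.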

[13] = qHTS assay to identify small molecule agonists of the estrogen related receptor signaling pathway with the pleiotropic PPARgamma coactivator (PGC) from Tox21 10K library (AID 1224842); also: nearly all actives have a fitted effect of over 15% in size
How it was run: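 Luminescence from One-Glo (30 min, room temperature) measured after PGC/ERR cells had 18 h at 37 C with pinned compound (23 nL in DMSO). Cells had been seeded at 2,000 per well and pre-incubated 6 h.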

[14] = qHTS assay to identify small molecule agonists of the hypoxia (HIF-1) signaling pathway - cell viability counter screen (AID 1224844; calls by dose curve; also: nearly all actives have a fitted effect of over 50% in size; also: potency is read from the fitted curve at half-maximal effect)
How it was run: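 CellTiter-Glo luminescence read-out, 30 min RT, taken in the same wells as the beta-lactamase HRE reporter assay; HRE-bla ME-180 cells, 0.5% dialyzed FBS, 17 hr compound treatment at 37C, 5% CO2.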

[15] = target: Thyrotropin receptor (Homo sapiens) (UniProt P16473); experiment: qHTS assay to identify small molecule agonists of the thyroid stimulating hormone receptor (TSHR) signaling pathway (AID 1224843; calls by dose curve; also: nearly all actives have a fitted effect of over 45% in size; also: potency is read from the fitted curve at half-maximal effect)
Thyrotropin receptor (Homo sapiens), sequence (P16473 whole entry, looked up): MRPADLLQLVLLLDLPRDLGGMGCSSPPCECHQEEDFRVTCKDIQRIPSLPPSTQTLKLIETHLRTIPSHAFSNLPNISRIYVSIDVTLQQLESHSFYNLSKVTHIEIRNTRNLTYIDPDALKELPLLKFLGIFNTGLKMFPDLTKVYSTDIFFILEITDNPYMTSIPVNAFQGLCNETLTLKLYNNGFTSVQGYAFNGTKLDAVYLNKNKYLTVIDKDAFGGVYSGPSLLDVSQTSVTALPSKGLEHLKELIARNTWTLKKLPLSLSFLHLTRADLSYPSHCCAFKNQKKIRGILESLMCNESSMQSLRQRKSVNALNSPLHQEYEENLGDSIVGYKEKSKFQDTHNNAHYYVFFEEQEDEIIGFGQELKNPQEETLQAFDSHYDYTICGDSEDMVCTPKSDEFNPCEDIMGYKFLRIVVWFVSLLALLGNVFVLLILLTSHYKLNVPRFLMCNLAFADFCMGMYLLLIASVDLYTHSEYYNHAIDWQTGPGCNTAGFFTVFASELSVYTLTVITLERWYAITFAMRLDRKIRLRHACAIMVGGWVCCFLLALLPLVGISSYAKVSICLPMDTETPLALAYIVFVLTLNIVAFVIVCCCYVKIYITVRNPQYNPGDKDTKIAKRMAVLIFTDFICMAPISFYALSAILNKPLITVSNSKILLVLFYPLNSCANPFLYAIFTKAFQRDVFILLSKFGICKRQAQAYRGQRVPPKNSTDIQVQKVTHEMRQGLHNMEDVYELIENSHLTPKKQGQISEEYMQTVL
How it was run: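 Agonist activity read as cAMP rise via d2/cryptate HTRF competition, 1 h room-temperature detection, in HEK293 cells expressing TSHR. Fifteen-point titrations, each run in triplicate, with a 30 min room-temperature incubation beforehand.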

[16] = qHTS assay to identify small molecule antagonists of the estrogen related receptor signaling pathway with the pleiotropic PPARgamma coactivator (PGC) cell viability counter screen (AID 1224822)
How it was run: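 Fluorescence read-out of CellTiter-Fluor after 30 min at 37 C; PGC/ERR cells, 2,000 per well, had been exposed to DMSO-dissolved compounds for 17.5 h following a 6 h pre-incubation.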

[17] = qHTS assay to identify small molecule antagonists of the estrogen related receptor (ERR) signaling pathway (AID 1224819)
How it was run: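 Luminescence readout (One-Glo, 30 min, RT) of ERR cell line after 18 h compound exposure at 37 C; cells seeded 2,000/well, pre-incubated 6 h, compounds pinned from DMSO stocks.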

[18] = qHTS assay to identify small molecule agonists of the estrogen related receptor (ERR) signaling pathway (AID 1224820)
How it was run: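 An ERR cell line provided by NTP was seeded at 2,000 cells per well and allowed to settle for 6 h before compounds in DMSO were added. After 18 h at 37 C, luciferase activity was measured by One-Glo luminescence.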

[19] = system: estrogen-related receptor alpha (ERRalpha) with PGC-1alpha coactivator, human; experiment: qHTS assay to identify small molecule antagonists of the estrogen related receptor signaling pathway with the pleiotropic PPARgamma coactivator (PGC) (AID 1224821; calls by dose curve)
How it was run: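 A PGC/ERR cell line supplied by NTP is seeded, allowed 6 h at 37 C, and treated with test compounds in DMSO for 18 h. Signal is then measured as luciferase luminescence using One-Glo.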

[20] = qHTS assay to identify small molecule agonists of the estrogen related receptor signaling pathway with the pleiotropic PPARgamma coactivator (PGC) (AID 1224823)
How it was run: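 Compounds dissolved in DMSO are added by pin tool to PGC/ERR cells that have settled for 6 h, and incubation continues 18 h at 37 C. Reporter output is measured as One-Glo luminescence.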

Row | Compound | Potency [1] | Potency [2] | Potency [3] | Potency [4] | Potency [5] | Potency [6] | Potency [7] | Potency [8] | Potency [9] | Potency [10] | Potency [11] | Potency [12] | Potency [13] | Potency [14] | Potency [15] | Potency [16] | Potency [17] | outcome [18] | Potency [19] | outcome [20]
1 | Oc1ccc(Cl)cc1Cl | inactive | inactive | inactive | inactive | inactive | inactive | inactive | inactive | inactive | inactive | inactive | inactive | inactive | inactive | – | – | – | – | – | –
2 | Clc1ccccc1-c1nnc(-c2ccccc2Cl)nn1 | inactive | inactive | inactive | 6.8 µM (active) | inactive | 1.4 µM (active) and 708 nM (active) | inactive | inactive | inactive | 30.4 µM (active) and 9.66 µM (active) | inactive | – | – | inactive | inactive | – | – | – | – | –
3 | OCCOCCO | inactive | inactive | inactive | inactive | inactive | – | inactive | inactive | inactive | inactive | inactive | – | – | inactive | – | – | – | – | – | –
4 | CCC(=O)Nc1ccc(Cl)c(Cl)c1 | inactive | inactive | inactive | inactive | inactive | inactive | inactive | inactive | inactive | inactive | inactive | – | – | inactive | – | – | – | – | – | –
5 | O=C1C(Cl)=C(Cl)C(=O)c2ccccc21 | 12.3 µM (active) and 17.4 µM (active) | 21.8 µM (active) and 24.3 µM (active) | 21.8 µM (active) and 19.3 µM (active) | – | 61.3 µM (active) and 54.5 µM (active) | 5.66 µM (active) and 5.64 µM (active) | – | inactive | – | – | inactive | 34.5 µM (active) and 19.3 µM (active) | inactive | 7.79 µM (active) | – | – | – | – | – | –
6 | CCCCCCCCCc1ccc(O)cc1 | 55.5 µM (active) | – | inactive | 19.5 µM (active) | 61.8 µM (active) | inactive | inactive | inactive | inactive | – | – | – | – | 39.3 µM (active) and 54.9 µM (active) | inactive | – | – | – | – | –
7 | NN=C(N)N | inactive | inactive | – | – | inactive | – | inactive | inactive | – | – | inactive | – | – | inactive | – | inactive | – | – | – | –
8 | CCOP(=S)(OCC)SCSC(C)(C)C | inactive | inactive | – | – | inactive | – | inactive | inactive | inactive | inactive | inactive | – | – | inactive | inactive | – | – | – | – | –
9 | NC(=O)CN1CCCC1=O | inactive | inactive | inactive | – | inactive | inactive | – | inactive | inactive | inactive | inactive | inactive | inactive | inactive | – | inactive | inactive | inactive | inactive | inactive
10 | CCN(CC)C(=O)C(C)Oc1cccc2ccccc12 (centres undefined) | inactive | inactive | – | – | – | inactive | – | inactive | inactive | 54.9 µM (active) and 61.1 µM (active) | inactive | – | – | inactive | inactive and 30.6 µM (active) | – | – | – | – | –
11 | N#Cc1cccnc1 | inactive | inactive | – | – | inactive | – | – | inactive | inactive | inactive | inactive | inactive | inactive | inactive | inactive | – | – | – | – | –
12 | CNC(=S)S | inactive | inactive | – | – | inactive | inactive | – | inactive | inactive | inactive | inactive | – | – | inactive | inactive | – | – | – | – | –
13 | c1ccc2c(c1)Nc1ccccc1S2 | inactive | – | inactive | inactive | – | – | inactive | inactive | inactive | 30.6 µM (active) | inactive | inactive | inactive | inactive | – | inactive | inactive | inactive | inactive | inactive
14 | N#CC(c1ccccc1)c1ccccc1 | inactive | inactive | inactive | inactive | inactive | – | – | inactive | inactive | inactive | inactive | inactive | inactive | inactive | inactive | – | – | – | – | –
15 | CC(O)CN(CC(C)O)CC(C)O (centres undefined) | inactive | – | inactive | inactive | inactive | inactive | inactive | inactive | inactive | inactive | inactive | – | – | inactive | inactive | – | – | – | – | –
16 | CCCCOC(=O)COC(=O)c1ccccc1C(=O)OCCCC | inactive | inactive | inactive | inactive | inactive | – | – | inactive | inactive | inactive | inactive | inactive | inactive | inactive | – | – | – | – | – | –
17 | CCOP(=S)(OCC)SCn1c(=O)oc2cc(Cl)ccc21 | inactive | inactive | inactive | inactive | – | 38.2 µM (active) | – | inactive | inactive | 58.4 µM (active) and 24.3 µM (active) | inactive | – | – | inactive | inactive | – | – | – | – | –
18 | COc1ccc(CO)cc1 | inactive | inactive | – | – | inactive | – | inactive | inactive | – | – | inactive | – | – | inactive | inactive | – | – | – | – | –
19 | Cl | inactive | inactive | – | – | inactive | – | inactive | inactive | – | – | inactive | – | – | inactive | – | – | – | – | – | –
